Measurements reported in the supplement of paper PMC8728848.
This is one part of a sample in which the strongest signals are shown more often than they occur.

Assays:
Assay in all cases: glycan array binding signal (z-score within array); higher = stronger binding
Settings in all cases: glycan notation: IUPAC condensed, linker removed
[1] = molecular target: Fuc(a1-2)Gal(b1-3)GalNAc(b1-4)[Neu5Ac(a2-3)]Gal(b1-4)Glc
In short: (§1)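 From the Consortium for Functional Glycomics database, 3228 arrays were curated, keeping only those whose protein sequence was available. Binding is given as a within-array Z-score averaged across arrays sharing a protein sequence and across linkers. Negative Z-scores can be read as non-binding.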

[2] = molecular target: Fuc(a1-2)[Gal(a1-4)]Gal(b1-4)GlcNAc
In short: as §1

[3] = molecular target: Fuc(a1-2)[GalNAc(a1-3)]Gal(b1-3)GalNAc(b1-3)Gal(a1-4)Gal(b1-4)Glc
In short: as §1

[4] = molecular target: Fuc(a1-2)[GalNAc(a1-3)]Gal(b1-4)GlcNAc(b1-3)Gal(b1-4)GlcNAc
In short: as §1

[5] = molecular target: Fuc(a1-3)[Gal(b1-4)]GlcNAc
In short: as §1

[6] = molecular target: Fuc(a1-3)[Gal(b1-4)]GlcNAc(b1-6)GalNAc
In short: as §1

Fuc(a1-4)GlcNAc = molecular target: Fuc(a1-4)GlcNAc
In short: as §1

[7] = molecular target: Gal(a1-3)Gal(b1-3)GlcNAc(b1-2)Man(a1-3)[Gal(a1-3)Gal(b1-3)GlcNAc(b1-2)Man(a1-6)]Man(b1-4)GlcNAc(b1-4)GlcNAc
In short: as §1

[8] = molecular target: Gal(a1-3)Gal(b1-3)[Fuc(a1-4)]GlcNAc(b1-2)Man(a1-3)[Gal(a1-3)Gal(b1-3)[Fuc(a1-4)]GlcNAc(b1-2)Man(a1-6)]Man(b1-4)GlcNAc(b1-4)GlcNAc
In short: as §1

[9] = molecular target: Gal(a1-3)Gal(b1-4)GlcNAc(b1-2)Man(a1-3)[Gal(a1-3)Gal(b1-4)GlcNAc(b1-2)Man(a1-6)]Man(b1-4)GlcNAc(b1-4)GlcNAc
In short: as §1

[10] = molecular target: Gal(a1-3)Gal(b1-4)GlcNAc(b1-3)GalNAc
In short: as §1

[11] = molecular target: Gal(a1-3)[Gal(a1-4)]Gal(b1-4)GlcNAc
In short: as §1

[12] = molecular target: Gal(a1-4)Gal(b1-3)GlcNAc(b1-2)Man(a1-3)[Gal(a1-4)Gal(b1-3)GlcNAc(b1-2)Man(a1-6)]Man(b1-4)GlcNAc(b1-4)GlcNAc
In short: as §1

[13] = molecular target: Gal(b1-3)GlcNAc(b1-2)Man(a1-3)[GlcNAc(b1-4)][Gal(b1-3)GlcNAc(b1-2)Man(a1-6)]Man(b1-4)GlcNAc(b1-4)GlcNAc
In short: as §1

[14] = molecular target: Gal(b1-3)GlcNAc(b1-3)GalNAc
In short: as §1

[15] = molecular target: Gal(b1-3)[Fuc(a1-4)]GlcNAc(b1-3)Gal(b1-4)[Fuc(a1-3)]GlcNAc
In short: as §1

[16] = molecular target: Gal(b1-4)GlcNAc(a1-6)Gal(b1-4)GlcNAc
In short: as §1

[17] = molecular target: Gal(b1-4)GlcNAc(b1-3)Gal(b1-3)GalNAc
In short: as §1

[18] = molecular target: Gal(b1-4)GlcNAc(b1-3)Gal(b1-3)GlcNAc
In short: as §1

[19] = molecular target: Gal(b1-4)GlcNAc(b1-3)Gal(b1-4)GlcNAc
In short: as §1

[20] = molecular target: Gal(b1-4)GlcNAc(b1-3)Gal(b1-4)GlcNAc(b1-2)[Gal(b1-4)GlcNAc(b1-3)Gal(b1-4)GlcNAc(b1-6)]Man(a1-6)[Gal(b1-4)GlcNAc(b1-3)Gal(b1-4)GlcNAc(b1-2)Man(a1-3)]Man(b1-4)GlcNAc(b1-4)[Fuc(a1-6)]GlcNAc
In short: as §1

[21] = molecular target: Gal(b1-4)GlcNAc(b1-3)Gal(b1-4)GlcNAc(b1-3)Gal(b1-4)GlcNAc(b1-2)[Gal(b1-4)GlcNAc(b1-3)Gal(b1-4)GlcNAc(b1-3)Gal(b1-4)GlcNAc(b1-6)]Man(a1-6)[Gal(b1-4)GlcNAc(b1-3)Gal(b1-4)GlcNAc(b1-3)Gal(b1-4)GlcNAc(b1-2)Man(a1-3)]Man(b1-4)GlcNAc(b1-4)[Fuc(a1-6)]GlcNAc
In short: as §1

[22] = molecular target: Gal(b1-4)GlcNAc(b1-3)Gal(b1-4)GlcNAc(b1-3)Gal(b1-4)GlcNAc(b1-3)Gal(b1-4)GlcNAc(b1-2)Man(a1-3)[Gal(b1-4)GlcNAc(b1-3)Gal(b1-4)GlcNAc(b1-3)Gal(b1-4)GlcNAc(b1-3)Gal(b1-4)GlcNAc(b1-2)Man(a1-6)]Man(b1-4)GlcNAc(b1-4)[Fuc(a1-6)]GlcNAc
In short: as §1

[23] = molecular target: Gal(b1-4)GlcNAc(b1-3)Gal(b1-4)GlcNAc(b1-3)Gal(b1-4)GlcNAc(b1-3)Gal(b1-4)GlcNAc(b1-2)[Gal(b1-4)GlcNAc(b1-3)Gal(b1-4)GlcNAc(b1-3)Gal(b1-4)GlcNAc(b1-3)Gal(b1-4)GlcNAc(b1-6)]Man(a1-6)[Gal(b1-4)GlcNAc(b1-3)Gal(b1-4)GlcNAc(b1-3)Gal(b1-4)GlcNAc(b1-3)Gal(b1-4)GlcNAc(b1-2)Man(a1-3)]Man(b1-4)GlcNAc(b1-4)[Fuc(a1-6)]GlcNAc
In short: as §1

[24] = molecular target: Gal(b1-4)GlcNAc(b1-3)Gal(b1-4)GlcNAc(b1-3)Gal(b1-4)GlcNAc(b1-3)Gal(b1-4)GlcNAc(b1-3)Gal(b1-4)GlcNAc(b1-2)Man(a1-3)[Gal(b1-4)GlcNAc(b1-3)Gal(b1-4)GlcNAc(b1-3)Gal(b1-4)GlcNAc(b1-3)Gal(b1-4)GlcNAc(b1-3)Gal(b1-4)GlcNAc(b1-2)Man(a1-6)]Man(b1-4)GlcNAc(b1-4)[Fuc(a1-6)]GlcNAc
In short: as §1

B1: GS13971A-bth-447-22-447 (Bacteroides thetaiotaomicron) (protein)
chain: EDVDNERSKGMFSASQSGFSTIEVYDLGPLNKIDLSIAKAGLEDTGGTVTFSVEQSLLDSLNNADGTSYQLLPPECYTIENATYSVSPGGDRRVTGGSLVYDPHKIYNLCGFDELKYVLPLRVSSTGTPMNSDRTATLYGFIVKEAIVRLASTGGDFVVEGGTTTSPMNLDTEISFENEWDLTTSFATKGADYVDNYNSANSTYYIPLPSDFYTLPDVTIAKGKTTGGSAISLLGETLPPGNYLLPVSLGGLSGQGDASINIDKETVANYFVIKQGGPINRDHWTVTANTEEKTGEVSAAYPHNGQTISLIDGEINTFWHSKWQGGEVAPPYEIILDMGKENSVSQLGLIARQNALTSMNLEIYAGDDGETWNLIGKYFFDGSIKTEQMVPVKACDARWIRIYIPTLGSGSSVGHLAEIYVYGTDK
What does the source list for B1?
glycan array binding signal (z-score) [1]: -0.611; glycan array binding signal (z-score) [2]: 1.4; glycan array binding signal (z-score) [3]: -0.418; glycan array binding signal (z-score) [4]: -0.622; glycan array binding signal (z-score) [5]: 0.548; glycan array binding signal (z-score) [6]: 0.414; glycan array binding signal (z-score) (Fuc(a1-4)GlcNAc): 12.2; glycan array binding signal (z-score) [7]: -0.916; glycan array binding signal (z-score) [8]: 0.437; glycan array binding signal (z-score) [9]: 0.313; glycan array binding signal (z-score) [10]: 0.741; glycan array binding signal (z-score) [11]: 3.1; glycan array binding signal (z-score) [12]: 0.513; glycan array binding signal (z-score) [13]: 0.373; glycan array binding signal (z-score) [14]: 0.748; glycan array binding signal (z-score) [15]: 1.09; glycan array binding signal (z-score) [16]: 0.525; glycan array binding signal (z-score) [17]: -0.104; glycan array binding signal (z-score) [18]: 0.498; glycan array binding signal (z-score) [19]: -1.12; glycan array binding signal (z-score) [20]: 2.62; glycan array binding signal (z-score) [21]: 0.617; glycan array binding signal (z-score) [22]: 2.21; glycan array binding signal (z-score) [23]: 2.31; glycan array binding signal (z-score) [24]: 2.91
